Measured values taken from PubChem BioAssay (NCATS).
“And” between values parts separate entries of the source, which are not always exact repeats. Identical values can stand only once. Results filed as inconclusive are left out. The source made the active and inactive calls. Unless noted, the call rests on the fitted dose curve; in most records, active means well fitted curve in the direction sought with a large enough effect; inconclusive means small, poorly fitted or top-dose-only effect, or another doubt; inactive means no such curve, though single readings can be large; an effect the other way counts as inactive or inconclusive.

How the values were obtained:
[1] = Cell Viability - BJ (AID 421; calls by dose curve;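 further: potency means the concentration at half of the fitted maximal effect; cells exposed to compound for 40 hours at 37 °C before readout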); details: BJ fibroblast viability, qHTS
How it was run: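 Luminescent ATP signal (CellTiter-Glo, 20 min at room temperature) served as the read-out of viable BJ cells after 40 hours of compound treatment. Responses were scaled between DMSO and 100 uM tamoxifen, and AC50 values were obtained by Hill modeling.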

[2] = Cell Viability - Hek293 (AID 427;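 active means compounds whose dose-response curve shows a full or clear partial loss of cell viability, called from curve shape rather than a numeric limit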;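 further: potency means the concentration at half of the fitted maximal effect; cells exposed to compound for 40 hours at 37 °C before reading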); details: qHTS
How it was run: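 Luminescent ATP read-out (CellTiter-Glo, 20 min RT) after 40 hr compound exposure at 37 °C in complete medium. Signal normalized to DMSO (basal) and 100 uM tamoxifen (100% inhibition); concentration-response fitted with the standard Hill equation to give AC50.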

[3] = Cell Viability - HepG2 (AID 433; calls by dose curve;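 further: potency means the concentration at half of the fitted maximal effect; potency for ATP loss meaning cytotoxicity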); details: qHTS
How it was run: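 In this qHTS format, a 40 h, 37 °C compound incubation of HepG2 cells in complete medium precedes a 20 min CellTiter-Glo step at room temperature. Tamoxifen and doxorubicin serve as positive controls; Hill-equation fits yield AC50.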

[4] = Cell Viability - MRC5 (AID 434; calls by dose curve;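 further: potency means the concentration at half of the fitted maximal effect; potency reflects cytotoxicity seen as loss of intracellular ATP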); details: MRC5 lung fibroblast viability, qHTS
How it was run: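 AC50 values come from Hill-equation fits of intracellular ATP loss, measured by CellTiter-Glo luminescence. Normal lung fibroblasts (MRC5) had 40 hr compound treatment at 37 C, normalized between DMSO and 100 uM tamoxifen.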

[5] = Cell Viability - SK-N-SH (AID 435; calls by dose curve;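 further: potency means the concentration at half of the fitted maximal effect; compound exposure lasted 40 h at 37 °C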); details: SK-N-SH neuroblastoma cell viability qHTS
How it was run: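 Human neuroblastoma line, 40 h exposure at 37 °C, ATP quantified via luciferase luminescence; DMSO and 100 uM tamoxifen define 0 and 100% inhibition for AC50 fitting.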

[6] = Cell Viability - Renal Proximal Tubule (AID 545); details: renal proximal tubule cells viability, primary cells of rat origin; at 91.7 µM (top of the series);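 further: 0% = DMSO only and -100% = 100 µM tamoxifen; nearly all actives have a fitted effect of over 40% in size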
How it was run: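 In this qHTS format, normal rat kidney-derived proximal tubule cells in complete culture medium receive compound titrations, then sit 40 hours at 37 °C before luciferase-based ATP quantitation; potency is reported as AC50 from concentration-response curves.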

[7] = biological target: Cytochrome P450 3A4 (Homo sapiens) (UniProt P08684); test: qHTS Assay for Inhibitors and Substrates of Cytochrome P450 3A4 (AID 884); details: recombinant CYP3A4, Luciferin-PPXE luminescence; series mostly up to 57.1 µM; further: nearly all actives have a fitted effect of over 50% in size; further: potency means the concentration at half of the fitted maximal effect
Chain of Cytochrome P450 3A4 (Homo sapiens) (P08684 whole entry, looked up): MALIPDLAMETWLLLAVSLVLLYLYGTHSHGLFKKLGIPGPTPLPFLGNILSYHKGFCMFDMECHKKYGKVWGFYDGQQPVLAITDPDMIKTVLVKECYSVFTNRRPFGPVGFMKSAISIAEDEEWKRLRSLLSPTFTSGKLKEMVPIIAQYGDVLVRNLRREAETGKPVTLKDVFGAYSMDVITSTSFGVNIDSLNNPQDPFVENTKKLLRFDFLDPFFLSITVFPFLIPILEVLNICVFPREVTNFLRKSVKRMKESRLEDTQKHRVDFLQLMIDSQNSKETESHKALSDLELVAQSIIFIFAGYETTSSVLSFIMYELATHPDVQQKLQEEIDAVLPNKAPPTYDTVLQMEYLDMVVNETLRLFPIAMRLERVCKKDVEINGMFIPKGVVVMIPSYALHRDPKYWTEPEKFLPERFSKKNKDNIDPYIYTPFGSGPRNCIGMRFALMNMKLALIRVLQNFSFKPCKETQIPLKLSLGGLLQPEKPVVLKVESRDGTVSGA
How it was run: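 Luminescent readout of luciferin produced by CYP3A4 (20 nM) dealkylation of Luciferin-PPXE, 25 uM (its KM). NADPH-driven reaction ran 60 min at RT after 10 min compound preincubation; data scaled to 57 uM ketoconazole as 100% inhibition.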

[8] = qHTS Assay for Identification of Small Molecule Inducers of Hypoxia Response (AID 2120; active means well fitted curve in the direction sought with a large enough effect in the signal ratio, with a control signal flat, not every such curve was filed as active; the % refers to the signal ratio; further: 0% is about no effect); details: hypoxia response reporter cells, beta-lactamase ratio readout; series mostly up to 104 µM
How it was run: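 Reporter induction read as the CCF4 blue/green (460nm/530nm) emission ratio after 2.5 h dye loading at room temperature. ME-180 HRE-beta-lactamase cells received titrated compounds for 17 h at 37 degrees Celsius; AC50 values derived.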

[9] = qHTS assay for small molecule antagonists of retinoid X receptor alpha signaling (AID 588546; active means well fitted inhibition curve with a large enough effect in the signal ratio, with a control signal flat, not every such curve was filed as active; the % refers to the signal ratio;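 further: cells stimulated with 9-cis-retinoic acid as agonist; on the % scale 0 is the no-effect control and ±100 the full control effect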); details: HEK293T RXRa-UAS-bla, beta-lactamase ratio, antagonist mode; measured here: W530 green channel, cytotoxicity proxy
How it was run: (§1)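 Beta-lactamase reporter inhibition, read as CCF4 fluorescence ratio (ex 405, em 460/530 nm) after 2 h at RT. HEK293T UAS-bla cells, 2500/well, were stimulated with 9-cis-RA at 500 or 100 nM final alongside test compound for 18 h at 37 C.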

[10] = biological target: Retinoic acid receptor RXR-alpha (Homo sapiens) (UniProt P19793); test: as above; details: HEK293T RXRa-UAS-bla, beta-lactamase ratio, antagonist mode
Chain of Retinoic acid receptor RXR-alpha (Homo sapiens) (P19793 whole entry, looked up): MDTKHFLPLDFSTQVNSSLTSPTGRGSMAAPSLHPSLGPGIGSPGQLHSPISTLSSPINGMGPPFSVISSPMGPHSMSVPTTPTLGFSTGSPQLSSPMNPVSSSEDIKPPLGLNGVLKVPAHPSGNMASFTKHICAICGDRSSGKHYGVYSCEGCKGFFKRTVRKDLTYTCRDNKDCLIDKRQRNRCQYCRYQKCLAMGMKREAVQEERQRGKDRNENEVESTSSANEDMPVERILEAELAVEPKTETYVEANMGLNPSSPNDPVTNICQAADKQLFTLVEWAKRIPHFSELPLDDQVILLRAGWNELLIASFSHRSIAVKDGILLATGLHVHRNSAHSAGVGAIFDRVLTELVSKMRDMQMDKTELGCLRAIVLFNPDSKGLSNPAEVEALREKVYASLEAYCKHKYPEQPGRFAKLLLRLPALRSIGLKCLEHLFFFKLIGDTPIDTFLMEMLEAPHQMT
How it was run: as §1

[11] = qHTS assay for environmental chemicals that activate the Aryl hydrocarbon Receptor (AhR) signaling pathway (AID 651777); details: 1A2-DRE human hepatoma cells, luciferase, 24 h; activation: stronger effect = higher value; further: nearly all actives have a fitted effect of over 15% in size; further: potency means the concentration at half of the fitted maximal effect; on activation: % of control where 0% means no effect
How it was run: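 Luminescence (One-Glo, 30 min, room temperature) reports AhR-driven luciferase in stably transfected human hepatoma cells bearing DRE and CYP1A2 promoter. Cells (1,200/well) were treated with compound for 24 hr at 37 C in qHTS format.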

[12] = biological target: Peroxisome proliferator-activated receptor alpha (Homo sapiens) (UniProt Q07869); test: qHTS assay for small molecule agonists of the peroxisome proliferator-activated receptor alpha (PPARalpha) signaling pathway (AID 651778); details: PathHunter PPARalpha complementation, chemiluminescence, 6 h; max response: stronger effect = higher value; further: potency means the concentration at half of the fitted maximal effect; on max response: % of control where 0% means no effect
Chain of Peroxisome proliferator-activated receptor alpha (Homo sapiens) (Q07869 whole entry, looked up): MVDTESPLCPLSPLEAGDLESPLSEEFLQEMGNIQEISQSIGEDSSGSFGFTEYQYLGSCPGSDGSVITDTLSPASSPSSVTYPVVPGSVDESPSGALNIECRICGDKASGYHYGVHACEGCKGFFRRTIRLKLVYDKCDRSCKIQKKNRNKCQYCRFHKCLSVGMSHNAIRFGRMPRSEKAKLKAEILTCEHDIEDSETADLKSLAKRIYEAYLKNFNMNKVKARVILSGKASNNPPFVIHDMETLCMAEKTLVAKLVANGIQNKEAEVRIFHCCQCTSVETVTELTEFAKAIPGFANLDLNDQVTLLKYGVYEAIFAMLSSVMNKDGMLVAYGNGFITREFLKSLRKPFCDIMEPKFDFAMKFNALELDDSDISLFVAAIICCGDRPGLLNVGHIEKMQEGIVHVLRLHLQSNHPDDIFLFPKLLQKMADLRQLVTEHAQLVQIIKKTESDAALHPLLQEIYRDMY
How it was run: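 Chemiluminescence from complemented enzyme reported PPARalpha activation in cells after 6 hr of compound treatment at 37 C. The detection reagent was incubated for 60 min at room temperature, and compounds were scored as agonists.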

[13] = qHTS assay for small molecule agonists of the antioxidant response element (ARE) signaling pathway measured by Nrf2-dependant transcriptional activity - cell viability counter screen (AID 720653; active means well fitted curve in the direction sought with a large enough effect in the repeat runs; an effect the other way counts as inactive or inconclusive; further: on the % scale 0 is the no-effect control and ±100 the full control effect); details: ARE-bla HepG2 viability, CellTiter-Glo ATP luminescence, 16 h; max response: stronger effect = lower value
How it was run: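 Cytotoxicity counter screen: intracellular ATP quantified by CellTiter-Glo luminescence in the same ARE-bla HepG2 plates, after 16 h compound exposure and a 2 h beta-lactamase substrate step.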

[14] = qHTS assay for cell viability of HEK293 cells (AID 743288); details: ATP luminescence (CellTiter-Glo), 18 h; max response: stronger effect = lower value; further: on the % scale 0 is the no-effect control and ±100 the full control effect; nearly all actives have a fitted effect of over 50% in size
How it was run: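 HEK293, 18 h, 37 C, ATP luminescence. Cells at 2,000/well were allowed at least 5 h to settle before dosing; CellTiter-Glo developed 30 min at RT.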

Question: What does the source list for `COc1ccc(/C=C/c2cc(OC)cc(=O)o2)cc1`?
Answer: Potency [1]: > 92 µM (inactive); Potency [2]: > 92 µM (inactive); Potency [3]: > 92 µM (inactive); Potency [4]: > 92 µM (inactive); Potency [5]: > 92 µM (inactive); activity change, negative = cytotoxicity [6]: -20.5% (inactive); Potency [7]: inactive; outcome [8]: inactive; max response [9]: 19.1%; max response [10]: -3.53% (inactive); Potency [11]: 10 µM (active); max response [12]: 9.34% (inactive); max response [13]: 11.1% (inactive); max response [14]: -19.9% (inactive)

Question: Which Potency [1] does the source give for `COc1cc(/C=C/c2ccccc2)oc(=O)c1` here?
Answer: > 92 µM (inactive)

Question: What about the Potency [2] of the same compound?
Answer: > 92 µM (inactive)

Question: What about the Potency [3] of the same compound?
Answer: > 92 µM (inactive)

Question: What about the Potency [4] of the same compound?
Answer: > 92 µM (inactive)

Question: What about the Potency [5] of the same compound?
Answer: > 92 µM (inactive)

Question: What about the activity change, negative = cytotoxicity [6] of the same compound?
Answer: -15.2% (inactive)

Question: What about the Potency [7] of the same compound?
Answer: 15.8 µM (active)

Question: What about the outcome [8] of the same compound?
Answer: inactive

Question: And the max response [9]?
Answer: 21.7%

Question: And the max response [10]?
Answer: -7.15% (inactive)

Question: And the Potency [11]?
Answer: 7.08 µM (active)

Question: What about the max response [12] of the same compound?
Answer: -1.59% (inactive)

Question: What about the max response [13] of the same compound?
Answer: -6.81% (inactive)

Question: And the max response [14]?
Answer: -23% (inactive)

Question: Which Potency [1] does the source give for `CC1=C2[C@H](/C=C(\C)C(=O)O)CC[C@@H](C)[C@H]2CC1` here?
Answer: > 92 µM (inactive)

Question: And the Potency [2]?
Answer: > 92 µM (inactive)

Question: And the Potency [3]?
Answer: > 92 µM (inactive)

Question: And the Potency [4]?
Answer: > 92 µM (inactive)

Question: What about the Potency [5] of the same compound?
Answer: > 92 µM (inactive)

Question: What about the activity change, negative = cytotoxicity [6] of the same compound?
Answer: -15.1% (inactive)

Question: And the Potency [7]?
Answer: inactive

Question: And the outcome [8]?
Answer: inactive

Question: What about the max response [9] of the same compound?
Answer: 26.2%

Question: What about the max response [10] of the same compound?
Answer: -25.2% (inactive)

Question: What about the activation [11] of the same compound?
Answer: 0.0877% (inactive)

Question: And the max response [12]?
Answer: 14.9% (inactive)

Question: What about the max response [13] of the same compound?
Answer: -0.329% (inactive)

Question: What about the max response [14] of the same compound?
Answer: 5.67% (inactive)

Question: For `O=C(O)c1ccccc1`, which Potency [1] is on record?
Answer: > 92 µM (inactive)

Question: What about the Potency [2] of the same compound?
Answer: > 92 µM (inactive)

Question: And the Potency [3]?
Answer: > 92 µM (inactive)

Question: And the Potency [4]?
Answer: > 92 µM (inactive)

Question: What about the Potency [5] of the same compound?
Answer: > 92 µM (inactive)

Question: And the activity change, negative = cytotoxicity [6]?
Answer: -3.81% (inactive)

Question: And the Potency [7]?
Answer: inactive

Question: And the outcome [8]?
Answer: inactive

Question: What about the max response [9] of the same compound?
Answer: -4.31%

Question: What about the max response [10] of the same compound?
Answer: -3.53% (inactive)

Question: And the activation [11]?
Answer: 2.1% (inactive)

Question: And the max response [12]?
Answer: -2.27% (inactive)

Question: What about the max response [13] of the same compound?
Answer: 1.2% (inactive)

Question: And the max response [14]?
Answer: -1.04% (inactive)

Question: With `C=CC(C)(CCC=C(C)C)OC(C)=O` (stereo not given) as the compound, how does the max response [9] read?
Answer: -5.27%

Question: What about the max response [10] of the same compound?
Answer: -7.97% (inactive)

Question: What about the activation [11] of the same compound?
Answer: 3.8% (inactive)

Question: What about the max response [12] of the same compound?
Answer: -0.802% (inactive)

Question: What about the max response [13] of the same compound?
Answer: -13.5% (inactive)

Question: And the max response [14]?
Answer: -14.2% (inactive)

Question: For `C=C(C)C1CC=C(C)C(O)C1` (stereo not given), which Potency [1] is on record?
Answer: > 92 µM (inactive)

Question: And the Potency [2]?
Answer: > 92 µM (inactive)

Question: And the Potency [3]?
Answer: > 92 µM (inactive)

Question: And the Potency [4]?
Answer: > 92 µM (inactive)

Question: And the Potency [5]?
Answer: > 92 µM (inactive)

Question: What about the activity change, negative = cytotoxicity [6] of the same compound?
Answer: 6.86% (inactive)

Question: And the Potency [7]?
Answer: inactive

Question: What about the outcome [8] of the same compound?
Answer: inactive

Question: What about the max response [9] of the same compound?
Answer: -6.28%

Question: And the max response [10]?
Answer: 5.08% (inactive)

Question: And the activation [11]?
Answer: -0.5% (inactive)

Question: What about the max response [12] of the same compound?
Answer: -4.25% (inactive)

Question: And the max response [13]?
Answer: -2.07% (inactive)

Question: And the max response [14]?
Answer: 0.258% (inactive)

Question: What does the source list for `CCCCCCCCCCCCCC(=O)O`?
Answer: Potency [1]: > 92 µM (inactive); Potency [2]: > 92 µM (inactive); Potency [3]: > 92 µM (inactive); Potency [4]: > 92 µM (inactive); Potency [5]: > 92 µM (inactive); activity change, negative = cytotoxicity [6]: -23% (inactive); Potency [7]: inactive; outcome [8]: inactive; max response [9]: 9.83% and 0.375%; max response [10]: -6.83% (inactive) and -2.87% (inactive); activation [11]: -0.758% (inactive) and 0.233% (inactive); Potency [12]: 22.4 µM (active); max response [13]: 1.31% (inactive) and -9.4% (inactive); max response [14]: 2.25% (inactive) and -11.5% (inactive)
